From PubChem BioAssay AID1619 (SRMLSC, 2009) come the findings set out here.

The structures appear in SMILES notation. Hit rate of the full screen: of about 220,000 compounds, about 830 (0.38%) were called active.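 Rule for the calls: active = compound inhibiting the enzyme by more than half at any dose during confirmatory dose-response retesting; inconclusive = strong single-dose inhibitors picked by rank but not retested; inactive = the rest.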 A selection follows. Results with a measured potency or affinity are listed apart. Residues, ends and D or L forms follow the SMILES beside them. *: point of attachment. Bz = O=C(c1ccccc1)*

The inhibition is the change of the read-out against control, counted positive when it falls.

For this experiment, the target named is Leucine aminopeptidase (Plasmodium falciparum (isolate 3D7)) (UniProt Q8IL11). Description: P. falciparum M17LAP inhibitors, primary screen, biochemical, fluorogenic H-Leu-NHMec substrate, 1536-well (AID 1619).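 Note: plate controls were full reaction with DMSO carrier for no effect and no enzyme background for full effect.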 To be noted: recombinant M17LAP, H-Leu-NHMec fluorogenic kinetic assay; at 30 µM; hits give high values.
Chain of Leucine aminopeptidase (Plasmodium falciparum (isolate 3D7)) (Q8IL11 whole entry, looked up): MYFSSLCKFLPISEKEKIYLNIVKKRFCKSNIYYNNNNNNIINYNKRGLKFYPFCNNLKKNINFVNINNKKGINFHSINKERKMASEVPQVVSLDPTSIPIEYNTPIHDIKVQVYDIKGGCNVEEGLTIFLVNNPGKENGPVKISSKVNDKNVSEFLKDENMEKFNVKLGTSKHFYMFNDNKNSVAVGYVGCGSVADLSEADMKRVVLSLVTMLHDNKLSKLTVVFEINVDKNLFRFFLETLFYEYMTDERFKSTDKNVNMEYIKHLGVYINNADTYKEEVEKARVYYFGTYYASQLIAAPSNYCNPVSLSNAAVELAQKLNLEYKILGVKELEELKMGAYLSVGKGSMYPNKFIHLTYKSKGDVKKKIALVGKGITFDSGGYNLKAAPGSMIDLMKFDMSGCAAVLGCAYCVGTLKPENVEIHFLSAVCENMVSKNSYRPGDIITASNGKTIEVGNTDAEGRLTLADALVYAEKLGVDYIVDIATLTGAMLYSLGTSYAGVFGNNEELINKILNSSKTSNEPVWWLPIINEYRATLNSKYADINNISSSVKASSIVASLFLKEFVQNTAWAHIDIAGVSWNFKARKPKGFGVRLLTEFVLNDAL
As for `Cc1nn(Cc2c(Cl)cccc2Cl)c(C)c1NC(=O)CCCn1nc(C)c([N+](=O)[O-])c1C`, the inhibition was -7.34% (inactive). For `CCOc1ccc(NC(=S)NN2C(C)CCCC2C)cc1` (stereo unspecified), the inhibition was -3.03% (inactive). Turning to `C[C@@H]1NC(=O)c2cc([N+](=O)[O-])cc(I)c2OCC[C@@H](C(N)=O)NC(=O)[C@H](CCCCN)NC1=O`, the inhibition was 21.6% (inactive). The same measure for `CCCCC(=O)NC(=S)Nc1cccc(NC(=O)c2ccccc2)c1`: 2.99% (inactive). The figure for `O=C(NCc1ccc2c(c1)OCO2)C1CCC(CNc2c(N3CCCC3)c(=O)c2=O)CC1` (stereo unspecified) is 9.79% (inactive); for `Cc1noc(C)c1CSCc1ccc(Cl)cc1` it is 2.99% (inactive); for `COc1ccc(-c2nc(=S)n3ccsc3n2)cc1OC` it is -2.9% (inactive). Consider `O=C(NCc1ccccc1)N1CCN(c2ccc(F)cc2)CC1`, for which the inhibition was 13.1% (inactive). As to `O=C(c1ccc(S(=O)(=O)N2CCOCC2)cc1)N1CCOCC1`, the inhibition is -9.29% (inactive). The figure for `Cc1cc(C)cc(-n2c(SCC(=O)NCc3ccc4c(c3)OCO4)nc3ccccc3c2=O)c1` is 19.8% (inactive). In the case of `O=C1CCCC/C1=C/Nc1ccc(S(=O)(=O)Nc2ncccn2)cc1`, the inhibition is 6.19% (inactive). The figure for `Cc1cc(C)nc(NS(=O)(=O)c2ccc(Br)cc2)n1` is 15.3% (inactive); for `C=CCOC(=O)c1c(C)nc2cc3c(cc2c1C)OCO3` it is 9.48% (inactive). For `Cc1ccc(C(=O)CC(C(=O)O)n2cnc([N+](=O)[O-])n2)cc1` (stereo unspecified), the inhibition is 11.1% (inactive). The figure for `O=C(c1ccco1)c1cn(CC(=O)N2CCCCC2)c2ccccc12` is 33.5% (inactive); for `O=C(NCc1ccco1)C(=O)c1cn(CC(=O)N2CCCCC2)c2ccccc12` it is 8.43% (inactive). For `CCN(CC)C(=O)Cn1cc(C(=O)C(=O)NCc2ccco2)c2ccccc21`, the inhibition is 25.3% (inactive). `O=C(NCc1cccs1)C(=O)c1cn(CC(=O)N2CCCC2)c2ccccc12`: the inhibition is 24.7% (inactive). In the case of `Cc1ccc(N=C(NO)c2nonc2N)c(C)c1`, the inhibition was 14.3% (inactive).

Take `O=C(Cn1c(=O)oc2ccccc21)NCCc1ccccc1Cl`: the inhibition is 1.7% (inactive).

Turning to `NC(=S)c1ncc(C(F)(F)F)cc1Cl`, the inhibition is -12.7% (inactive). The figure for `CC(C)NC(=O)c1cnc(Sc2ncc(C(F)(F)F)cc2Cl)n1C` is 6.92% (inactive); for `O=C(c1cc[n+]([O-])cc1)N1CCc2c([nH]c3ccccc23)C1c1ccccc1Cl` (stereo unspecified) it is 15.1% (inactive); for `O=C(c1nc(-c2ccccc2)n(-c2ccccc2)n1)N1CCN(S(=O)(=O)c2ccccc2)CC1` it is -12.4% (inactive). For `CCOc1ccc(C(=O)NCC(=O)OCc2cc(C(C)=O)ccc2OC)cc1`, the inhibition is 3.31% (inactive).

With `CCC(C)C(NC(=O)c1ccccc1NC(=O)c1ccco1)C(=O)NNC(=O)c1ccncc1` (stereo unspecified), the inhibition is 3.96% (inactive). For the compound `Cc1cc(C)cc(Nc2cnn(C34CC5CC(CC(CC(=O)O)(C5)C3)C4)c(=O)c2Cl)c1`, the inhibition is 45.8% (inactive). As to `O=C(O)C12C[C@H]3C[C@@H](C1)CC(n1ncc(N4CCN(c5ccccc5)CC4)c(Cl)c1=O)(C3)C2`, the inhibition was 36.9% (inactive). The same measure for `O=C(O)C12CC3CC(C1)CC(n1ncc(N4CCN(c5ccccc5)CC4)c(Cl)c1=O)(C3)C2`: 61.6% (inactive); for `Cc1cccc(Nc2cnn(C34CC5CC(CC(CC(=O)O)(C5)C3)C4)c(=O)c2Cl)c1`: 39.2% (inactive); for `CC(=O)c1ccc(Nc2cnn(C34CC5CC(CC(CC(=O)O)(C5)C3)C4)c(=O)c2Cl)cc1`: 46.4% (inactive).

Turning to `CCc1ccc(Nc2cnn(C34CC5CC(CC(CC(=O)O)(C5)C3)C4)c(=O)c2Cl)cc1`, the inhibition was 53.3% (inactive).

In the case of `CCOC(=O)c1csc(NC(=O)CSc2nnnn2-c2ccc(OC)c(OC)c2)n1`, the inhibition was 11.3% (inactive).

Consider `COc1cccc(-n2c(SCC(=O)N3CCCCC3)nc3c([nH]c4ccccc43)c2=O)c1`, for which the inhibition is -3.56% (inactive). As to `CC(=O)NC(Cc1ccccc1)C(=O)NC1CCN(C(=O)c2ccc([N+](=O)[O-])cc2)CC1` (stereo unspecified), the inhibition is -3.72% (inactive). As to `O=C(O)CCC(NC(=O)C(Cc1ccc2c(c1)OCO2)NC(=O)c1ccccc1)C(=O)O` (stereo unspecified), the inhibition was 46.2% (inactive).

In the case of `O=C(NC(Cc1ccccc1)C(=O)NC(Cc1ccccc1)C(=O)O)c1ccccc1` (stereo not drawn) (Bz-Phe-Phe-OH; configuration not given here), the inhibition is 45.6% (inactive).

Consider `O=C(O)c1ccc(COc2ccccc2/C=C2/NC(=O)N(c3cccc(Cl)c3)C2=O)cc1`, for which the inhibition is 7.83% (inactive). On to `O=C(O)c1ccc(-n2cccc2/C=C2/NC(=O)N(c3ccccc3)C2=O)cc1`, for which the inhibition is 11.3% (inactive). For `CC1=C(C)CC(C(=O)Nc2nc(-c3ccc(F)cc3)c(C)s2)C(C(=O)O)C1` (stereo unspecified), the inhibition is 48.9% (inactive).

Turning to `CCc1noc(C)c1C(=O)Nc1nc(-c2cc(C)ccc2C)c(C)s1`, the inhibition is -3.18% (inactive). As for `CC(=O)C1=C(O)C(=O)N(Cc2ccco2)C1c1ccccc1` (stereo unspecified), the inhibition was 6.17% (inactive). Regarding `CC(=O)C1=C(O)C(=O)N(Cc2ccco2)C1c1ccc(F)cc1` (stereo unspecified), the inhibition is 11% (inactive).

As for `Cc1ccc(S(=O)(=O)N2CCCC2C(=O)N2CCCCCC2)cc1` (stereo unspecified), the inhibition is -4.09% (inactive). Turning to `COc1ccc2c(C(F)(F)F)cc(=O)oc2c1C`, the inhibition was -5.82% (inactive).

Regarding `CC(Sc1nc(-c2ccc(F)cc2)cs1)C(=O)Nc1ccc(Cl)cn1` (stereo unspecified), the inhibition was 15.1% (inactive). For `CC(Sc1nc(-c2ccccc2)cs1)C(=O)Nc1ccc(Cl)cn1` (stereo unspecified), the inhibition is 13.8% (inactive).

For the compound `Cn1c(=O)c(C(=O)Nc2ccccc2S(N)(=O)=O)c(O)c2ccccc21`, the inhibition is -0.17% (inactive). Take `COC(=O)C(C)(C)ONC(=O)Nc1ccccc1Cl`: the inhibition is -4.74% (inactive). Take `CCN(CC)C(=O)c1ccc(N)cc1`: the inhibition was 7.5% (inactive). Consider `COc1ccc(Oc2ccc(/C=C/C(=O)c3ccc(O)cc3)cc2[N+](=O)[O-])cc1`, for which the inhibition is 12.4% (inactive). `CC(C)(C)C1(C)OC(C(N)=O)C(C(N)=O)O1` (stereo unspecified): the inhibition is 8.29% (inactive). On to `Cc1cc(=O)oc2c1c(C(F)(F)F)nn2-c1ccccc1`, for which the inhibition is 2.02% (inactive). The figure for `CCOC(=O)C1CSC(CC(=O)Nc2ccc(Cl)cc2)C(=O)N1` (stereo unspecified) is 13.4% (inactive); for `CCOC(=O)C1CSC(CC(=O)Nc2ccc(OC(F)(F)F)cc2)C(=O)N1` (stereo unspecified) it is 14% (inactive); for `CC(OC(=O)c1cn(-c2ccccc2)nc1-c1cccnc1)C(N)=O` (stereo unspecified) it is 1.32% (inactive).
